Several values for one entry are separate records, joined by “and”; a condition that tells them apart may be missing. Equal values may be shown once. Activity calls are given as the source filed them. How the calls were made is not given here.
assay: assay artefact check, AlphaScreen readout interference – biochemical, artefact control for SUMOylation inhibitor project, SAR follow-up (AID 488777); conditions: purified counter-screen enzymes, TR-FRET, 60 min

SMILES | IC50
COC(=O)C=C(NC(CO)(CO)CO)C(=O)OC | > 100 µM (inactive)
N#Cc1c(NC(=O)c2ccccc2Cl)n(Cc2ccccc2)c2nc3ccccc3nc12 | > 100 µM (inactive)
CCC[C@H](Nc1ccccc1)C12C=CC(O1)C(C(=O)OC)=C2C(=O)OC (stereo partly drawn) | > 100 µM (inactive)
C=C[C@@H](Nc1ccccc1)C12C=CC(O1)C(C(=O)OC)=C2C(=O)OC (stereo partly drawn) | > 100 µM (inactive)
CCCCn1c(NC(=O)c2ccc(Cl)cc2)c(C#N)c2nc3ccccc3nc21 | 54.4 µM (active)
CCCCn1c(NC(=O)C2CCCCC2)c(C#N)c2nc3ccccc3nc21 | > 100 µM (inactive)
CCCCn1c(NC(=O)c2ccc(OC)cc2)c(S(=O)(=O)c2ccc(C)cc2)c2nc3ccccc3nc21 | > 100 µM (inactive)
CCCC1=NN(c2ccc(C(=O)O)cc2)C(=O)/C1=C/c1ccc(OCc2ccccc2)c(OC)c1 | > 100 µM (inactive)
CCCCn1c(NC(=O)c2ccc(F)cc2)c(C#N)c2nc3ccccc3nc21 | 65.3 µM (active)
C=C[C@H](Nc1ccccc1)C12C=CC(O1)C(C(=O)OC)=C2C(=O)OC (stereo partly drawn) | > 100 µM (inactive)
CCCC1=NN(c2ccc(C(=O)O)cc2)C(=O)/C1=C/c1ccc(OCc2ccccc2)cc1 | 16.4 µM (active)
COC(=O)C1=C(C(=O)OC)C2([C@@H](Cc3ccc(OC)cc3)Nc3ccccc3)C=CC1O2 (stereo partly drawn) | > 100 µM (inactive)
CCCCn1c(NC(=O)c2ccccc2Cl)c(S(=O)(=O)c2ccccc2)c2nc3ccccc3nc21 | > 100 µM (inactive)
COC(=O)C1=C(C(=O)OC)C2([C@H](Cc3ccc(C)cc3)Nc3ccccc3)C=CC1O2 (stereo partly drawn) | > 100 µM (inactive)
CCCCn1c(N)c(S(=O)(=O)c2ccc(C)cc2)c2nc3ccccc3nc21 | > 100 µM (inactive)
COC(=O)C1=C(C(=O)OC)C2([C@@H](Cc3ccc(C)cc3)Nc3ccccc3)C=CC1O2 (stereo partly drawn) | > 100 µM (inactive)
CCCCn1c(N)c(C#N)c2nc3ccccc3nc21 | > 100 µM (inactive)

SMILES | IC50
c1ccc(CC(Nc2ccccc2)c2ccco2)cc1 (stereo not drawn) | > 100 µM (inactive)
CCCCn1c(NC(=O)c2ccccc2)c(C#N)c2nc3ccccc3nc21 | 65.2 µM (active) and 91.7 µM (active)
CCCC1=NN(c2ccc(C(=O)O)cc2)C(=O)/C1=C/c1ccc(O)cc1 | > 100 µM (inactive)
COC(=O)C1=C(C(=O)OC)C2(C(Cc3ccc(F)cc3)Nc3ccccc3)C=CC1O2 (stereo not drawn) | > 100 µM (inactive)
CCCCn1c(NC(=O)c2ccccc2Cl)c(C#N)c2nc3ccccc3nc21 | > 100 µM (inactive)
CCC[C@@H](Nc1ccccc1)C12C=CC(O1)C(C(=O)OC)=C2C(=O)OC (stereo partly drawn) | > 100 µM (inactive)
CCCCn1c(NC(=O)c2ccco2)c(C#N)c2nc3ccccc3nc21 | > 100 µM (inactive)
COC(=O)[C@@H]1C2CCC([C@@H](Cc3ccccc3)Nc3ccccc3)(O2)[C@@H]1C(=O)OC (stereo partly drawn) | > 100 µM (inactive)
CCCCn1c(NC(=O)c2ccc(F)cc2)c(S(=O)(=O)c2ccc(C)cc2)c2nc3ccccc3nc21 | > 100 µM (inactive)
CCCC1=NN(c2ccccc2)C(=O)/C1=C/c1ccc(OCc2ccc(C(=O)OC)cc2)cc1 | > 100 µM (inactive)
COC(=O)C1=C(C(=O)O)C2C=CC1([C@@H](Cc1ccccc1)Nc1ccccc1)O2 (stereo partly drawn) | > 100 µM (inactive)
C=CCn1c(NC(=O)c2ccccc2Cl)c(C#N)c2nc3ccccc3nc21 | > 100 µM (inactive)
CCCCn1c(NC(=O)c2cccc(Cl)c2)c(C#N)c2nc3ccccc3nc21 | > 100 µM (inactive)
CCCCn1c(NC(=O)c2ccccc2)c(S(=O)(=O)c2ccc(C)cc2)c2nc3ccccc3nc21 | > 100 µM (inactive)
CCCCn1c(NC(C)=O)c(C#N)c2nc3ccccc3nc21 | > 100 µM (inactive)
COC(=O)C1=C(C(=O)OC)C2(C(Cc3ccc(OC(F)(F)F)cc3)Nc3ccccc3)C=CC1O2 (stereo not drawn) | > 100 µM (inactive)

Reference: PubChem BioAssay AID488777 (Sanford-Burnham Center for Chemical Genomics, 2010)
